# Measurements published in PubChem BioAssay (NCATS).
# Values without a mark were called inactive. Records with an inconclusive call do not appear. Entries that show only a call come without a potency. The source made the active and inactive calls. Unless noted, calls follow the shape of the dose curve; as a rule, active = well fitted curve in the direction sought with a large enough effect; inconclusive = small, poorly fitted or top-dose-only effect, or another doubt; inactive = no such curve, though single readings can be large; an effect the other way counts as inactive or inconclusive. *1 amine or outer side, *2 acyl side, *3 side chain or, on linkers, in order; H or OH if unused. Where a SMILES comes first, the peptide text is derived from it. Bridges are numbered along the chain shown (N, C = ends). [ ]: non-standard residue; d: D form. The star is where a group is joined. X11 = NC1=N[C@@H](O)C[C@H]([C@H](N[*:1])C(=O)[*:2])N1; ΔAla(Z-3-ureido) = NC(=O)N/C=C(\N)C(=O)O; β3hOrn = NCCC[C@H](N)CC(=O)*; Dap = NC[C@H](N)C(=O)O
# Key:
# [1] = target: Glutathione peroxidase 1 (Homo sapiens) (UniProt P07203); test: Primary qHTS Assay for Inhibitors of Recombinant Selenoprotein Glutathione Peroxidase 1 (GPX1) (AID 1845191); also: nearly all actives have a fitted effect of over 65% in size; also: potency is read from the fitted curve at half-maximal effect
# Sequence of Glutathione peroxidase 1 (Homo sapiens) (P07203 whole entry, looked up): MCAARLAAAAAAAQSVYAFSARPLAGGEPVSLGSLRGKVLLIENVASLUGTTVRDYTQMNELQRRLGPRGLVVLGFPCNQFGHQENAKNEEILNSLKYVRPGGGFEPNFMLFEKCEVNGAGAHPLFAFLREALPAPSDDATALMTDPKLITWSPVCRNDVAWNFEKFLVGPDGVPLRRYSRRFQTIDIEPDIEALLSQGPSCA
# Outline: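 GR-coupled readout: NADPH consumption tracked by fluorescence, ex 340/em 450 nm, at t=0 and after 15 min at RT. Final mix 10 nM GPX1, 1 mM GSH, 0.5 mM CHP, 0.5 mM NADPH, 100 nM GR, 0.01% BSA, following 30 min enzyme–compound preincubation.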
# [2] = AP1 Signaling Pathway (AID 357; active = well fitted curve in either direction with a large enough effect, not every such curve was filed as active); details: ME-180 (cervical carcinoma) AP-1-bla reporter, EGF-induced, beta-lactamase ratio, 5 h; at 7.69 µM (top of the series) unless noted
# Outline: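 AP-1-bla ME-180 cells with beta-lactamase reporter under AP-1 response element, stimulated with EC50 EGF; compounds titrated, 5 hours at 37 degrees Celsius. CCF4 read at 460/530 nm ratio; positive and negative modulators judged by AC50.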
# [3] = target: Cytochrome P450 1A2 (Homo sapiens) (UniProt P05177); test: p450-cyp1a2 (AID 410; calls by dose curve; also: potency is read from the fitted curve at half-maximal effect)
# Sequence of Cytochrome P450 1A2 (Homo sapiens) (P05177 whole entry, looked up): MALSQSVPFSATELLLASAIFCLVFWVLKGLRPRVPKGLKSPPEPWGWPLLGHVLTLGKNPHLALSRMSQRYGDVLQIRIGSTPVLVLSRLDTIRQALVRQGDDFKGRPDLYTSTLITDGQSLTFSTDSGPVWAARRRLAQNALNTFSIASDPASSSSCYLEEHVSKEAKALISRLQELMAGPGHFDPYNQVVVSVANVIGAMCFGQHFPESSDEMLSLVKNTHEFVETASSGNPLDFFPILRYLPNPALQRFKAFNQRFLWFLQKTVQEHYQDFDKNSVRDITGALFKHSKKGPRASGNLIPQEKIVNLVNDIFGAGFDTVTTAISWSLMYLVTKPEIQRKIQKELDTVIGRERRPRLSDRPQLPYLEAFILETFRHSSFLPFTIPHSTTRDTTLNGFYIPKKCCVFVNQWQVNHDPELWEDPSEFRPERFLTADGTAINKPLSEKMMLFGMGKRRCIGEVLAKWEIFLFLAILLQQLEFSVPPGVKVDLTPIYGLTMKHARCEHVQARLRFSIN
# Outline: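 Read-out is luminescence from luciferin produced by CYP1A2 demethylation of Luciferin-ME (100uM, at Km). Detection reagent stopped the 60 min NADPH-dependent reaction; signals were normalized to 57 uM furafylline.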
# [4] = NFAT Signaling Pathway (AID 444; active = well fitted curve in either direction with a large enough effect, not every such curve was filed as active;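 also: carbachol stimulus at about its EC50 of 1 µM final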); details: Jurkat NFAT-bla M1, carbachol, beta-lactamase ratio, 5 h; at 7.69 µM (top of the series) unless noted
# Outline: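 Jurkat cells with NFAT-driven β-lactamase reporter and co-expressed M1 receptor, stimulated with carbachol (final 1 uM, ~EC50), compound titration, 5 h at 37 °C. CCF4 loaded 1 h at RT; 460/530 nm ratio gave %activity and AC50.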
# [5] = Stat Signaling Pathway (AID 446; active = well fitted curve in either direction with a large enough effect, not every such curve was filed as active;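 also: ME-180 cervical cancer cells given 40 pM IL-6 alongside compound; SIE-controlled beta-lactamase reporter measured as 460/530 nm FRET emission ratio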)
# Outline: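 Compound effects on IL-6-induced STAT reporter activity were measured in ME-180 cells. After overnight culture, cells were co-treated with 40 pM IL-6 for 5 hrs before beta-lactamase substrate loading at room temperature.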
# [6] = target: Glucocorticoid receptor (Homo sapiens) (UniProt P04150); test: GR-EFC Redistribution (AID 451; calls by dose curve; also: potency is read from the fitted curve at half-maximal effect); details: CHO-K1 GR-EFC translocation, beta-gal luminescence, 2 h
# Sequence of Glucocorticoid receptor (Homo sapiens) (P04150 whole entry, looked up, the tested form may be a part): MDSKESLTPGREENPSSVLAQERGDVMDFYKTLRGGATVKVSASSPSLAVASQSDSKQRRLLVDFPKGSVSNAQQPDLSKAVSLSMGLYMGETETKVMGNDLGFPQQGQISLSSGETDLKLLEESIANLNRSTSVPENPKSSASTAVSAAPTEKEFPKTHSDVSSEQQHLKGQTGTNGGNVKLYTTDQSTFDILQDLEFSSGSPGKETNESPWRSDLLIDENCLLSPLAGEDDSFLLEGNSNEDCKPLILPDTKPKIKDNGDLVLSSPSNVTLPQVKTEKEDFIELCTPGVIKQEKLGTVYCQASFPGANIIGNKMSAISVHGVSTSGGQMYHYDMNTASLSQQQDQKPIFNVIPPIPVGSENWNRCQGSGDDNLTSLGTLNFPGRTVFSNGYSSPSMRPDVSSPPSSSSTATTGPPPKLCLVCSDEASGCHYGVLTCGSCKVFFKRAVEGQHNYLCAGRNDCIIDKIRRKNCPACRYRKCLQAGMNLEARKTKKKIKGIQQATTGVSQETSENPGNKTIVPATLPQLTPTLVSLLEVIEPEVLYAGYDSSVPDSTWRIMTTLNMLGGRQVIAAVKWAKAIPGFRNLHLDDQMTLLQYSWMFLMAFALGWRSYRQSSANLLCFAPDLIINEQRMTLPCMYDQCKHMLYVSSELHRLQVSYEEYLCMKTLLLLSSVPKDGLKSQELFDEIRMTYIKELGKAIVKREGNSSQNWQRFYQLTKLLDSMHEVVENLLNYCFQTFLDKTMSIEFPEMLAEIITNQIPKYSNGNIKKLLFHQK
# Outline: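 CHO-K1 cells expressing nuclear EA and GR-ED fragments of b-gal; compounds titrated up to 46 uM final, 2 h at 37 C. GR nuclear translocation read as complemented b-gal luminescence after 1 h RT detection.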
# [7] = target: Mitogen-activated protein kinase 10 (Mus musculus) (UniProt Q61831); test: JNK3 AlphaScreen Assay (AID 530; active = well fitted curve in either direction with a large enough effect, not every such curve was filed as active;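 also: kinase came from lysate of stimulated human HepG2 cells; signal reports phosphorylation of biotinylated GST-cJun 1-79 at Ser73 with 10 µM ATP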)
# Outline: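 HepG2 lysate (IL-1b/TNFa pre-activated) + biotin-GST-cJun 1-79 + anti-pSer73 cJun; cpd titration, 15 min RT; ATP 10 uM start; Tris pH 7.6, MgCl2, DTT, vanadate; beads in EDTA buffer; AlphaScreen.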
# [8] = target: 3',5'-cyclic-AMP phosphodiesterase 4B (Homo sapiens) (UniProt Q07343); test: qHTS Assay for Inhibitors of PDE-IV (AID 607; active = well fitted activation curve with a large enough effect in the main read-out, with a control signal flat, not every such curve was filed as active)
# Sequence of 3',5'-cyclic-AMP phosphodiesterase 4B (Homo sapiens) (Q07343 whole entry, looked up): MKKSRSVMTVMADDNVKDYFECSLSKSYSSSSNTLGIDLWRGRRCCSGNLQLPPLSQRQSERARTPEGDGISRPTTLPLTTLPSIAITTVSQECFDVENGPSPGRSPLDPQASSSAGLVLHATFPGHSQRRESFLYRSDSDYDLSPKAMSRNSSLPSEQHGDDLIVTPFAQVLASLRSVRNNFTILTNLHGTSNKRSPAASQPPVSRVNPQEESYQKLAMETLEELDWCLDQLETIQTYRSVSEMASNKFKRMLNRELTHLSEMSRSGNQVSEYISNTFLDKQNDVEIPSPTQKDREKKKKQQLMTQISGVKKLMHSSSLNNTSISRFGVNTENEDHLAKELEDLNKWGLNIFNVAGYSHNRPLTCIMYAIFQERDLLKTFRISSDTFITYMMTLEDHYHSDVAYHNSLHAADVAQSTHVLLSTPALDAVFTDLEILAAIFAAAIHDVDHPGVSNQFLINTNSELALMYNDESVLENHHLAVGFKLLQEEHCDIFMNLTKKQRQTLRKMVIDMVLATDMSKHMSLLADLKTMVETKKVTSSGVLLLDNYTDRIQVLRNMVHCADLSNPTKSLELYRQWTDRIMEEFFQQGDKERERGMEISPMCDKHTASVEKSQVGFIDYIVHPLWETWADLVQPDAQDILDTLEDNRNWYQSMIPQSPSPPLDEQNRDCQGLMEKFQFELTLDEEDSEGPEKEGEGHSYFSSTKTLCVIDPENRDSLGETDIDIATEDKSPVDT
# Outline: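 ACTOne HEK293 cells carry a modified cAMP-gated CNG channel and express endogenous PDE4; plated 1000 cells/well, compounds up to 22.9 uM final. Membrane-potential dye fluorescence (ex 535/em 590) was read; parental cells received 10 uM forskolin + 100 uM RO 20-1724.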
# [9] = target: Cytochrome P450 3A4 (Homo sapiens) (UniProt P08684); test: qHTS Assay for Activators of Cytochrome P450 3A4 (AID 885); also: nearly all actives have a fitted effect of over 65% in size
# Sequence of Cytochrome P450 3A4 (Homo sapiens) (P08684 whole entry, looked up): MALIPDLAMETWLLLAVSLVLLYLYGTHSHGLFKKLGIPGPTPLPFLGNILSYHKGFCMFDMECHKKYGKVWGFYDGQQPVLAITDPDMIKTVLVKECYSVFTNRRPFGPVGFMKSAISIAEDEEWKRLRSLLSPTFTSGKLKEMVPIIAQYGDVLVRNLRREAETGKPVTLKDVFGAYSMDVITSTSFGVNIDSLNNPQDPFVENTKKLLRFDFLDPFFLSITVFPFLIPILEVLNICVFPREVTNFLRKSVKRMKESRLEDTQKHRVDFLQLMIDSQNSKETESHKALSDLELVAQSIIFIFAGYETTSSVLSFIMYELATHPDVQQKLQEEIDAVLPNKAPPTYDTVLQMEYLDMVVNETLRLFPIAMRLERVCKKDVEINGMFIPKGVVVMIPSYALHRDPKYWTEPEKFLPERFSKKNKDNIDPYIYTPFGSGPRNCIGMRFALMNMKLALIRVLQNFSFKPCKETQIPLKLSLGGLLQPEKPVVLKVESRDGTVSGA
# Outline: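 CYP3A4 activity: Luciferin-PPXE O-dealkylation, 25uM substrate, 200mM KPO4, RT throughout. Read-out is luciferase luminescence; higher values reflect activation.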
# [10] = target: Cytochrome P450 2D6 (Homo sapiens) (UniProt P10635); test: qHTS Assay for Inhibitors and Substrates of Cytochrome P450 2D6 (AID 891); also: potency is read from the fitted curve at half-maximal effect; nearly all actives have a fitted effect of over 60% in size
# Sequence of Cytochrome P450 2D6 (Homo sapiens) (P10635 whole entry, looked up): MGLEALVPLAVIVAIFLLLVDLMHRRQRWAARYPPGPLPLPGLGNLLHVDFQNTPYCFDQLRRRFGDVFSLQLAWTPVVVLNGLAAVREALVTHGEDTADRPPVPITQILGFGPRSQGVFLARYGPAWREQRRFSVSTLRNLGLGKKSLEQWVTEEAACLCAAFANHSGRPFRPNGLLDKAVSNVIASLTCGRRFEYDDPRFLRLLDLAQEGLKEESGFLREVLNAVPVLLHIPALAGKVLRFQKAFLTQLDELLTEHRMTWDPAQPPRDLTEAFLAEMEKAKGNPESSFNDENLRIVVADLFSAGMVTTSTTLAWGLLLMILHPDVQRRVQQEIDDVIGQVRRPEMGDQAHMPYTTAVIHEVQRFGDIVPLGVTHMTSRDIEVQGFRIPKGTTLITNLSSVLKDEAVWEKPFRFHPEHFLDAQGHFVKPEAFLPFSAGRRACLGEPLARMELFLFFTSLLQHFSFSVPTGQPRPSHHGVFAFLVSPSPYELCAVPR
# Outline: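 Luminescent read-out of luciferin formed by 5 nM human CYP2D6 demethylating 30 uM Luciferin-ME EGE (Km level) over 60 min at room temperature after NADPH regeneration addition. Data normalized to full inhibition by 1.43 uM quinidine.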
# [11] = target: Dual specificity protein kinase CLK4 (Homo sapiens) (UniProt Q9HAZ1); test: qHTS Assay for Inhibitors of CDC-like Kinase 4 (ADP-FP Assay) (AID 1795);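 also: recombinant human CLK4 phosphorylating RS repeat peptide at 1 µM ATP; nearly all actives have a fitted effect of over 60% in size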
# Sequence of Dual specificity protein kinase CLK4 (Homo sapiens) (Q9HAZ1 whole entry, looked up): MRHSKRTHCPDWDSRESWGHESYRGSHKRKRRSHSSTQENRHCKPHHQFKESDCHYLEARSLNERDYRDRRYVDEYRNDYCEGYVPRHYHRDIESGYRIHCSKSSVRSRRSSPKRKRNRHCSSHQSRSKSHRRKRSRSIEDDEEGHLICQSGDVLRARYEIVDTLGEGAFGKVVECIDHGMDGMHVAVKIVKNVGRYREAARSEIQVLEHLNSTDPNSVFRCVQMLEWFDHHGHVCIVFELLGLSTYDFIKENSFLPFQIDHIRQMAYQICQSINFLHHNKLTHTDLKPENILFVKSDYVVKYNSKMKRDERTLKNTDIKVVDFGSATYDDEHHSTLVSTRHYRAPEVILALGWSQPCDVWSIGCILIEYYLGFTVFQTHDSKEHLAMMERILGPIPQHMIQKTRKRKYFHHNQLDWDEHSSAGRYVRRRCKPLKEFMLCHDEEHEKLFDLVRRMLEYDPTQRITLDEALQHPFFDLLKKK
# Outline: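 Clk4 6.25 nM; RS peptide 100 uM; ATP 1 uM; 25 mM Tris pH 7.5, 10 mM MgCl2; 1 h reaction. ADP detected via antibody/orange tracer FP displacement; TG003 positive control.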
# [12] = target: Ubiquitin carboxyl-terminal hydrolase 1 (Homo sapiens) (UniProt O94782); test: Inhibitors of USP1/UAF1: Pilot qHTS (AID 504865);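 also: rhodamine fluorescence freed from ubiquitin-rhodamine substrate followed over time; top concentration of the series differs between compounds; nearly all actives have a fitted effect of over 35% in size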
# Sequence of Ubiquitin carboxyl-terminal hydrolase 1 (Homo sapiens) (O94782 whole entry, looked up): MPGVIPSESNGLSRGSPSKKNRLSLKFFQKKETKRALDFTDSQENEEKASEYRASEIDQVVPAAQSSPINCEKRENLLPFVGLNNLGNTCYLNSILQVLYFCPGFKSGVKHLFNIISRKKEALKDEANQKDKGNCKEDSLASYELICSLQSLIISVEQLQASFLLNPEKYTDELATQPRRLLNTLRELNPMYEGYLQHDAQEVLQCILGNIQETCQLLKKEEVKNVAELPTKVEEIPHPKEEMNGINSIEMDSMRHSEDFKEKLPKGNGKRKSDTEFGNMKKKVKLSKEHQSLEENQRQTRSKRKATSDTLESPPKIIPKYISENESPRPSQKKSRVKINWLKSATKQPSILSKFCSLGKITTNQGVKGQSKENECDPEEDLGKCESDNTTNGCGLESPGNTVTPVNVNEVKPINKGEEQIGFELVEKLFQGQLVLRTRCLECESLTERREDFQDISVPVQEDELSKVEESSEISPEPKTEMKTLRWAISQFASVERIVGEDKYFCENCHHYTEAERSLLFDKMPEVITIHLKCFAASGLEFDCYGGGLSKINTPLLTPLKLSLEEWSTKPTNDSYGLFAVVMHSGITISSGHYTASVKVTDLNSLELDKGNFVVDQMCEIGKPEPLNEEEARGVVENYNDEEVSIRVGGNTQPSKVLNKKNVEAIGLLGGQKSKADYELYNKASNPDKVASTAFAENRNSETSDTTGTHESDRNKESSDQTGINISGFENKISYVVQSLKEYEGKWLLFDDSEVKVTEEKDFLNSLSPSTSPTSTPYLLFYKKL
# Outline: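 In 50mM HEPES pH 7.8 containing 0.5mM EDTA, 1mM TCEP, 0.1 mg/ml BSA and 0.01% Tween-20, 1nM USP1/UAF1 is exposed to compound for 15 min, then Ub-Rho (150nM final) is added and fluorescence is read over time.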
# [13] = target: Glucocorticoid receptor (Homo sapiens) (UniProt P04150); test: GR-GFP Redistribution (AID 450;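 active = compounds whose dose series gives a full or clear partial fitted curve of increased nuclear translocation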; also: potency is read from the fitted curve at half-maximal effect); details: U2OS GR-GFP nuclear translocation, laser cytometry, 2 h
# [14] = target: Phospholipid hydroperoxide glutathione peroxidase GPX4 (Homo sapiens) (UniProt P36969); test: Primary qHTS Assay for Inhibitors of Recombinant Selenoprotein Glutathione Peroxidase 4 (GPX4) (AID 1845192); also: nearly all actives have a fitted effect of over 65% in size; also: potency is read from the fitted curve at half-maximal effect
# Sequence of Phospholipid hydroperoxide glutathione peroxidase GPX4 (Homo sapiens) (P36969 whole entry, looked up): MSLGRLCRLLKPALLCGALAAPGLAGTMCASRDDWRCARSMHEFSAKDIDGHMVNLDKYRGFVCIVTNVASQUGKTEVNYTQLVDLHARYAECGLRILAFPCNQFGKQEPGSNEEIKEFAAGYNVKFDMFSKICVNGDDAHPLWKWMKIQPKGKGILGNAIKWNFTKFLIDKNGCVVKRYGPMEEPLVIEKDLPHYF
# Outline: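 Steps: GPX4 plus compound, 30 min RT; add GR/GSH/NADPH master mix; start with cumene hydroperoxide; read 340/450 nm fluorescence at 0 and 15 min. Finals were 200 nM GPX4, 1 mM GSH, 0.5 mM CHP, 0.5 mM NADPH, 100 nM GR.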
compound,measurement,setting,value
CC(=O)OCC1=C(C(=O)O)N2C(=O)[C@@H](NC(=O)[C@H](N)c3ccccc3)[C@H]2SC1,Potency,[1],10.1 µM (active)
CN(C)c1ccc(-c2cc(N(C)Cc3ccco3)ncn2)cc1,"activity change, negative = inhibition",[2],-23.1%
same,Potency,[3],0.316 µM (active)
same,"activity change, negative = inhibition",[4],3.68%
same,outcome,[5],inactive
same,Potency,[6],> 46 µM
same,Potency,[7],inactive
same,Potency,[8],inactive
same,outcome,[9],inactive
same,Potency,[10],7.94 µM (active)
same,Potency,[11],inactive
same,Potency,[12],inactive
CN(C)Cc1ccccc1-c1ccc2ncnc(N(C)C)c2c1,"activity change, negative = inhibition",[2],-1.59%
same,Potency,[3],12.6 µM (active)
same,"activity change, negative = inhibition",[4],-2.16%
same,outcome,[5],inactive
same,Potency,[13],> 46 µM
same,Potency,[6],> 46 µM
same,Potency,[8],inactive
same,outcome,[9],inactive
same,Potency,[11],inactive
same,Potency,[12],inactive
COc1cc2c(cc1OC)[C@H]1C[C@@H](OC(=O)[C@@H](N)C(C)C)[C@H](CC(C)C)CN1CC2,Potency,[1],inactive
same,Potency,[14],inactive
CCC(=C(CC)c1ccc(OP(=O)(O)O)cc1)c1ccc(OP(=O)(O)O)cc1,"activity, negative = inhibition",[1],1.38% [at 0.4 µM]
same,"activity change, negative = inhibition",[14],1.61% [at 0.409 µM]
CCCC(=O)O[C@]1(C(=O)COC(C)=O)CC[C@H]2C3C[C@H](F)C4=CC(=O)C=C[C@]4(C)[C@@]3(F)[C@@H](O)C[C@@]21C (stereo partly drawn),Potency,[1],inactive
same,Potency,[14],inactive
O=C(O)C[C@@H]1CC[C@H](NC(=O)Cc2cccs2)B(O)O1,Potency,[1],inactive
same,Potency,[14],inactive
CCCCCCO[C@@H](C)c1cccc(-c2csc(NC(=O)c3cc(Cl)c(/C=C(\C)C(=O)O)c(Cl)c3)n2)c1OC,Potency,[1],inactive
same,Potency,[14],2.51 µM (active)
NCCC[C@H](N)CC(=O)N[C@H]1CNC(=O)[C@H]([C@H]2C[C@H](O)N=C(N)N2)NC(=O)/C(=C/NC(N)=O)NC(=O)[C@H](CO)NC(=O)[C@H](CO)NC1=O (β3hOrn-[Dap]SS[ΔAla(Z-3-ureido)][X11]; lactam 1-C),Potency,[1],inactive
same,Potency,[14],inactive
COc1cc(/C=C\C(=O)N2CCN(CC(=O)N3CCCC3)CC2)cc(OC)c1OC,Potency,[1],inactive
same,Potency,[14],inactive
COC(=S)NCCn1c([N+](=O)[O-])cnc1C,Potency,[1],inactive
same,Potency,[14],inactive
CCOc1ccc(Cc2cc([C@@]34OC[C@@](CO)(O3)[C@@H](O)[C@H](O)[C@H]4O)ccc2Cl)cc1,Potency,[1],inactive
same,Potency,[14],inactive
CNc1ncc(-c2ccc3c(=O)c(C(=O)O)cn(C4CC4)c3c2C)cc1C,Potency,[1],inactive
same,Potency,[14],inactive
CC(OC(=O)NCC1(CC(=O)O)CCCCC1)OC(=O)C(C)C (stereo not drawn),Potency,[1],inactive
same,Potency,[14],inactive
OC[C@H]1OC(O)C[C@@H](O)[C@@H]1O (stereo partly drawn),Potency,[1],inactive
same,Potency,[14],inactive
CC(=O)OC1CC(OC2C(O)CC(OC3C(O)CC(OC4CCC5(C)C(CCC6C5CCC5(C)C(C7=CC(=O)OC7)CCC65O)C4)OC3C)OC2C)OC(C)C1O (stereo not drawn),Potency,[1],inactive
same,Potency,[14],inactive
